# Measured values published in ChEMBL document CHEMBL3988442, “University of Dundee, Small-Polar-MMV Screening Library” (2021).
# Hit rate of the full screen: of about 69,000 compounds, about 1,000 (1.4%) showed an effect of 50% or more. The entries come from a sample that favours strong results as a whole.
# Tested on: Leishmania donovani
# Assay: Leishmania intramacrophage assay
# Format: functional, organism-based
# Set-up: scale not given: in the data most compounds retested in dose-response had high values
compound,measurement,setting,value
Cc1cnc(CN2CCN(c3nc(C)cs3)C(C)C2)cn1 (stereo not given),Percent Effect,"30.3 µM, […]",-40.38%
O=C(Cc1nc(-c2ccncc2)n[nH]1)NCCCN1CCOCC1,Percent Effect,"30.3 µM, […]",58.11%
COc1ccccc1-c1ccccc1CC1(C(=O)O)CCNCC1,Percent Effect,"30.3 µM, […]",-31.14%
O=C(CCn1ccc2cc(Br)ccc21)NC[C@@H]1CCCN2CCCC[C@H]12,Percent Effect,"30.3 µM, […]",94.12%
CC(=O)N1CCC(c2ccnc(Nc3cc(C(F)(F)F)ccn3)n2)C1 (stereo not given),Percent Effect,"30.3 µM, […]",43.14%
Cc1cncc(C(=O)N2CCC3(CC2)NC(=O)CC3c2ccccc2)c1.O=C(O)C(F)(F)F (stereo not given),Percent Effect,"30.3 µM, […]",4.194%
CC(=O)Nc1ccc(C(=O)N(C)Cc2ccc(F)cc2F)s1,Percent Effect,"30.3 µM, […]",41.29%
COCCc1noc(C2CCN(S(=O)(=O)c3cccs3)CC2)n1,Percent Effect,"30.3 µM, […]",57.18%
Cc1ccccc1OCC1CCCN(c2cc(N)nc(N)n2)C1 (stereo not given),Percent Effect,"30.3 µM, […]",98.85%
O=C(NC1CC1)C1CCc2nnc(-c3cccc(C(F)(F)F)c3)n21 (stereo not given),Percent Effect,"30.3 µM, […]",10.31%
O=C(c1cnn2c1OCCC2)N1CCC(Cc2ccccc2)CC1,Percent Effect,"30.3 µM, […]",-34.88%
CN1CCCC1(CCCc1cccnc1)C(=O)NCc1nccn1C (stereo not given),Percent Effect,"30.3 µM, […]",27.11%
N#CC1(C(=O)N2CCOC(c3ccc(F)cc3)C2)CCCCC1 (stereo not given),Percent Effect,"30.3 µM, […]",33.91%
CCCc1noc(C2CC(=O)N(Cc3ccccc3)C2)n1 (stereo not given),Percent Effect,"30.3 µM, […]",62.8%
O=C(c1ccc(=O)[nH]n1)N1CCNCC1c1ccccc1 (stereo not given),Percent Effect,"30.3 µM, […]",-5.209%
N#Cc1ccc(CN2C(=O)c3ccccc3CS2(=O)=O)cc1,Percent Effect,"30.3 µM, […]",-16.87%
Cn1cnc2c(-c3cccnc3)nc(C3CCN(S(C)(=O)=O)CC3)cc21,Percent Effect,"30.3 µM, […]",18.38%
CC(NCc1ccc(OCC(N)=O)cc1)c1ccc(Cl)c(Cl)c1.Cl (stereo not given),Percent Effect,"30.3 µM, […]",12.13%
Cc1nc(CN2CCc3ncnc(-c4ccccc4)c3CC2)cs1.O=C(O)C(F)(F)F,Percent Effect,"30.3 µM, […]",41.98%
Cc1csc(NC(=O)c2cnc(C3CCCN3)cn2)n1.Cl (stereo not given),Percent Effect,"30.3 µM, […]",7.514%
CCC(C)NC(=O)Cc1c(C)nc2c(c1C)c(=O)[nH]n2C (stereo not given),Percent Effect,"30 µM, 30.03 µM",-5.579%
COc1cc(C(=O)N2CCCC(CNS(C)(=O)=O)C2)cc(OC)c1C (stereo not given),Percent Effect,"30 µM, 30.03 µM",16.86%
CN(C)CC1CN(Cc2ccc(F)cc2)Cc2nccn2C1.O=C(O)C(F)(F)F.O=C(O)C(F)(F)F (stereo not given),Percent Effect,"30.3 µM, […]",6.472%
Oc1cccc(CNC2CCN(CCc3ccncc3)CC2)c1,Percent Effect,"30.3 µM, […]",7.34%
N#Cc1ccc(CNC2CCN(CCc3ccncc3)CC2)cc1,Percent Effect,"30.3 µM, […]",19.38%
COc1ccc(CNC2CCN(CCc3ccncc3)CC2)cc1O,Percent Effect,"30 µM, 30.03 µM",9.899%
CSc1ccc(CNC2CCN(CCc3ccncc3)CC2)cc1,Percent Effect,"30.3 µM, […]",85.89%
CCCN1CCC(NCc2ccncc2)CC1,Percent Effect,"30.3 µM, […]",-7.602%
COC(=O)C(O)C1CCN(CCc2ccncc2)CC1 (stereo not given),Percent Effect,"30.3 µM, […]",9.422%
CC(NC1CCN(CCc2ccncc2)CC1)c1cnn(C(C)C)c1 (stereo not given),Percent Effect,"30.3 µM, […]",6.548%
Cc1cccc(CNC2CCN(CCc3ccncc3)CC2)c1C,Percent Effect,"30.3 µM, […]",74.34%
c1cc(CCN2CCC(NCc3ccsc3)CC2)ccn1,Percent Effect,"30.3 µM, […]",31.06%
Clc1cccc(CNC2CCN(CCc3ccncc3)CC2)c1,Percent Effect,"30.3 µM, […]",59.66%
Cc1ccc(CNC2CCN(CCc3ccncc3)CC2)cc1C,Percent Effect,"30 µM, 30.03 µM",92.66%
Cc1ccc(CNC2CCN(CCc3ccncc3)CC2)s1,Percent Effect,"30 µM, 30.03 µM",45.1%
CC1(c2ccccc2)CCC(=O)N(CCN2CCCOC2=O)C1 (stereo not given),Percent Effect,"30.3 µM, […]",-24.18%
CN(C)C(=O)CN1CCN(C(=O)c2cnn(-c3ccccc3Cl)c2)CC1,Percent Effect,30 µM,13.32%
CC(C)Cc1ccc(S(=O)(=O)Nc2ccc(=O)n(C)c2)cc1,Percent Effect,"30 µM, 30.03 µM",40.75%
CCOCCN1CCN(c2ccc(C#N)cn2)CC1CC (stereo not given),Percent Effect,"30.3 µM, […]",26.65%
CC(CNC1CCN(Cc2ccncc2)CC1)c1ccc(F)cc1F (stereo not given),Percent Effect,"30.3 µM, […]",10.91%
Fc1ccc(CNC2CCN(CCc3ccncc3)CC2)cc1F,Percent Effect,"30.3 µM, […]",73.28%
COCCN1CCC(NCc2ccc(Cl)cc2)C1 (stereo not given),Percent Effect,30 µM,10.13%
CCc1nc2c(NCC3COc4ccccc4C3)ncnc2o1 (stereo not given),Percent Effect,"30.3 µM, […]",35.57%
Cc1cccc(=O)n1CCCNc1ncnc2c1CCNCC2,Percent Effect,"30.3 µM, […]",9.317%
COCC1c2c(cnn2C)CCN1C(=O)c1cscn1.O=C(O)C(F)(F)F (stereo not given),Percent Effect,"30.3 µM, […]",23.63%
Cc1ccc(OCC2CCCN(c3cc(C(N)=O)ccn3)C2)cc1 (stereo not given),Percent Effect,"30.3 µM, […]",60.08%
Cc1nc(N)ncc1C(=O)N1CCCC(CCc2ccc(F)c(F)c2)C1 (stereo not given),Percent Effect,"30.3 µM, […]",6.718%
Cc1cc(N2CCN(C(=O)[C@@H]3C[C@@H]4C=C[C@H]3C4)CC2)nc2ccccc12,Percent Effect,"30.3 µM, […]",19.09%
CCOC(=O)c1ccccc1NC(=O)CN(C)Cc1ccccc1Cl.O=C(O)C(=O)O,Percent Effect,"30.3 µM, […]",23.74%
CCOc1cc(C(=O)N2CCN(CC)CC2)cc2occc12,Percent Effect,"30.3 µM, […]",-20.1%
